Measurements from ChEMBL document CHEMBL3433997, “St. Jude Leishmania screening dataset” (2016).

molecular target: Glucose transporter (Leishmania mexicana) (UniProt O61059); test: ST_JUDE_LEISH: Cytotoxicity at 2uM final concentration against transgenic Leishmania Mexicana promastigotes LmGT2 that are glucose transport deficient and complemented with the L. Mexicana glucose transporter 2. Activity is measured by DNA content using SYBR green in vitro; format: functional

Structure (SMILES) | inhibition
COc1ccc2ncc(F)c(CCN3CCC(NCc4cnc5c(c4)NC(=O)CS5)CC3)c2c1 | 2.03%
O=C(CCCc1ccccc1)Nc1cccc(N2CCC(N3CCN(c4ccccc4O)CC3)CC2)c1 | 7.72%
Cc1cnn(-c2cccc(C(=O)NC3CCC(CCN4CCc5ccc(C#N)cc5CC4)CC3)c2)c1 (stereo not given) | -0.22%
CCNC[C@H]1CCCN1CCOc1ccc(-n2cnc3cc(-c4ccc(Cl)cc4)sc3c2=O)cc1OC | -2.28%
CC(C)(C)c1ccc(Cc2cccc3nc(N)nc(N)c23)cc1 | 11.4%
Cc1cc(CN2CC[C@H](NC(=O)c3ccc(Cl)c(Cl)c3)C2)ccc1OCCN1CCNCC1 | 0.3%
O=C(c1ccc2ccccc2n1)N1CCCc2cc(Br)ccc21 | 0.16%
CCCCNCCOc1ccc(-c2nc(-c3ccccc3)c(-c3ccccc3)[nH]2)cc1 | 0.53%
CN1CCN(CCCNCc2cccc(-c3ccc(CNCCc4ccccc4)cc3)c2)CC1 | 1.49%
COc1ccc(NC(=O)C2c3ccccc3C(=O)N(C3CCCC3)C2c2cccs2)cc1 (stereo not given) | 5%
